For 25 compounds, Potency results are on record in PubChem BioAssay AID1347146 (National Center for Advancing Translational Sciences (NCATS), 2019).

Inconclusive results are not listed. Where a call stands in place of a potency, no number is given. Active and inactive are the calls of the source. Calls follow the shape of the dose curve; as a rule, active = well fitted inhibition curve with a large enough effect; inconclusive = small, poorly fitted or top-dose-only effect; inactive = no such curve, though single readings can be large or run the other way.
Potency is read from the fitted curve at half-maximal effect.

Sequence of Nicotinamide N-methyltransferase (Homo sapiens) (P40261 whole entry, looked up): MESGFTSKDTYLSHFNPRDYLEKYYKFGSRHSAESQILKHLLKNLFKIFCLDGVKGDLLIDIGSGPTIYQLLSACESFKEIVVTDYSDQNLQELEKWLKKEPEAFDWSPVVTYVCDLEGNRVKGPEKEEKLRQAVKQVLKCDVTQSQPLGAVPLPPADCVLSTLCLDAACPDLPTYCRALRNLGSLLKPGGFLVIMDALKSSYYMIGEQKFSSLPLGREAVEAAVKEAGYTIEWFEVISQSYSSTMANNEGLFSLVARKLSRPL

The assay addresses Nicotinamide N-methyltransferase (Homo sapiens) (UniProt P40261). The experiment in a line: qHTS Assay for Inhibitors of N-terminal methyltransferase 1 (NTMT1): NNMT MTaseGlo counterscreen assay. The settings on record: NNMT enzyme, MTase-Glo luminescence counterscreen; series mostly up to 57.1 µM. The source says: Assay Submitter (PI): Rong Huang Ph.D, Purdue University, West Lafayette, IN 47907
The N-terminal methytransferase 1 is the first methyltransferase that methylates protein alpha-N-amines and plays an important role in regulating cell mitosis, chromatin interactions and DNA repair. It is observed to be over-expressed in various cancer patient tissues like malignant melanoma and colorectal cancer tissues. Knockdown of NTMT1 in cancer cells causes cell mitotic defects and enhances sensitivity to DNA damaging chemotherapeutics. […] These critical cellular processes in which NTMT1 is implicated, coupled with emerging links to cellular dysfunction, strengthen the inference that NTMT1 is a compelling novel anticancer target. Progress have been made in understanding the molecular properties of NTMT1 and the biological consequences of protein alpha-N-terminal methylation, but there are no specific small molecule probes available for NTMT1 to fully characterize its MTase activity. To address this unmet need, a panel of assay is created and established to enable quantitative high-throughput screening (qHTS) for novel, potent, and selective small molecule NTMT1 inhibitors. Two orthogonal qHTS that use different reagents (ThioGlo vs. MTaseGlo) are developed for primary robotic screening against the NCATS chemical library of more than 400,000 small molecules. Identified inhibitors are reacquired, validated, and further characterized.
MTaseGlo Assay is a luminescence screen that measure the activity of methyltransferases based on the reaction product S-adenosyl homocysteine (SAH). The substrate SAM is converted to SAH upon enzyme activation. MTase-Glo reagent and detection solution convert SAH to ATP and measure the light from the luciferase reaction. Nicotinamide N-methyltransferase (NNMT) is a cystolic enzyme that catalyzes the transfer of a methyl group from the co-factor SAM onto the substrate, nicotinamide (NA) to form 1-methyl-nicotinamide (MNA) and SAH. NNMT MTaseGlo assay is used as a counterscreen to evaluate selectivity of identified inhibitors.
Early Translation Branch (ETB)
National Center for Advancing Translational Sciences (NCATS)
National Institute of Health (NIH)
NNMT enzyme, SAM, NA, and control is provided by the Huang laboratory.
In brief, 3 µL of enzyme mixture (final concentrations of 125 nM and 100 µM for NNMT and SAM, respectively) into all wells of a 1,536-well solid-bottom white plate (Greiner Bio One, Monroe, NC). 23 nL of DMSO or compound (final concentration range 234 nM to 143 microM) was transferred via Wako Pin-tool (Wako Automation, Richmond, VA) and incubated (RT) for ~15 minutes. Next, 1 µL of substrate (final concentration 1 µM NA) or buffer was dispensed, and the reaction proceeded for 30 minutes (RT, protected from light) followed by a 1 microL addition of [5X] MTase-Glo Reagent(R). Samples were incubated (RT, protected from light) for 30 minutes to allow for SAH to be converted to ADP, followed by a 5 microL addition of [1X] MTase-Glo Detection Solution(R) to allow for ADP to be converted to ATP, which was then detected with a luciferase reaction. Samples were centrifuged for 15 seconds at 1,000 RPM's, followed by a RT incubation for 30 minutes. Plates were then read using Luminescence optics on a ViewLux detector. Data were normalized to no-enzyme (0% activity) and no-inhibitor (DMSO; 100%) controls, and the resulting percent inhibition data were fitted to a 4-parameter Hill equation using Graphpad Prism.
For the compound `c1ccc(CCCN2CCN(CCOC(c3ccccc3)c3ccccc3)CC2)cc1`, the Potency result was “inactive”. `C[N+]1(C)CCN(c2ccccc2)CC1`: the Potency result is “inactive”.

For `CC(C)(C)c1cc(C=C(C#N)C#N)cc(C(C)(C)C)c1O`, the Potency entry was “inactive”. In the case of `NCC(O)c1cc(O)c(O)cc1F` (stereo not given), the Potency entry is “inactive”. For `O=[N+]([O-])c1cc(O)c(O)c([N+](=O)[O-])c1`, the Potency result is “inactive”. Regarding `N#CC(C#N)=Cc1ccc(O)c(O)c1`, the Potency result was “inactive”. For `O=[N+]([O-])c1ccc2nc(N3CCNCC3)ccc2c1`, the Potency result is “inactive”. The figure for `COc1ccc2c(c[n+](C)c3c4cc5c(cc4ccc23)OCO5)c1OC` is 12.6 µM (active); for `NC(=O)CI` it is “inactive”. With `CNCCc1c[nH]c2ccc(O)cc12` the entry was “inactive”; with `CN[C@@H]1C[C@@H](c2ccc(Cl)c(Cl)c2)c2ccccc21`, “inactive”. With `NC(N)=Nc1ccc2[nH]c3c(c2c1)C[C@@]1(O)[C@H]2Cc4ccc(O)c5c4[C@@]1(CCN2CC1CC1)[C@H]3O5` the entry was “inactive”; with `C[N+]1(C)C2CCC1CC(OC(=O)c1c[nH]c3ccccc13)C2` (stereo not given), “inactive”; with `Ic1ccccc1CNC1C2CCN(CC2)C1C(c1ccccc1)c1ccccc1` (stereo not given), “inactive”. Consider `CC(N)Cc1c[nH]c2ccc(O)cc12` (stereo not given), for which the Potency entry was “inactive”.

Consider `O=C1CC[C@@]2(O)C3Cc4ccc(O)c5c4C2(CCN3CC2CC2)[C@H]1O5` (stereo not given in full), for which the Potency result is “inactive”. The entry for `CCn1cnc2c(Nc3cccc(Cl)c3)nc(N[C@@H]3CCCC[C@@H]3N)nc21` is “inactive”; for `NC1CCc2cc(O)c(O)cc2C1` (stereo not given) it is “inactive”. The entry for `CCCN(CCC)[C@H]1CCc2c(F)ccc(O)c2C1` is “inactive”; for `CC(=O)c1c(O)c(C)c(O)c(Cc2c(O)c3c(c(C(=O)/C=C/c4ccccc4)c2O)OC(C)(C)C=C3)c1O` it is “inactive”; for `CC(N)[C@H](O)c1ccc(O)c(O)c1` (stereo not given in full) it is “inactive”. As for `CC(C)=CCOc1c2occc2cc2ccc(=O)oc12`, the Potency entry was “inactive”. With `Clc1ccc(N2CC3CCC(C2)N3)nn1` the entry was “inactive”; with `COC[C@H]1OC(=O)c2coc3c2[C@@]1(C)C1=C(C3=O)C2CCC(=O)[C@@]2(C)C[C@H]1OC(C)=O` (stereo not given in full), “inactive”; with `C[N+](C)(C)CC#CCN1CCCC1=O`, “inactive”.
